Source: PubChem (The Scripps Research Institute Molecular Screening Center)
Shown are actives, neighbours in structure and some others; about 2.3% of the full set was active somewhere.
CHO-K1 Ca antag: M1 antagonist counterscreen hit in parental CHO-K1 cells | ATP-induced calcium, Fluo-8 fluorescence | inhibition, % at 3 µM | hit rate 0.6% among 360,000 | AID 602250;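 active = inhibition above a per-plate cutoff, the plate's mean sample inhibition plus 3 SD, cut at about 24% in these data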;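 also: 0% = DMSO plus EC80 ATP and 100% = DMSO alone without ATP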
CHO-K1 Ca PAM: nonselective calcium activators in parental CHO-K1 cells, primary screen, counter-screen for M1 PAM project, cell-based, Fluo-8 calcium fluorescence, full deck, 1536-well | ATP EC20; 0% at ATP EC20, 100% at ATP max | activation, % at 3 µM | hit rate 0.02% among 360,000 | AID 602247, 2012;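 active = activation above the run cutoff, the mean activation of all test compounds plus 3 SD, cut at about 40% in these data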;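 also: peak over basal fluorescence ratio in a 140 s read after ATP addition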
M1 ag parental: counter-screen for M1 agonists: effect in parental CHO-K1 cells; Fluo-8 calcium fluorescence; scaled to maximal ATP response, vehicle zero; hit rate 0.48% among 360,000; activation, % at 3 µM; in the data active = activation above about 15%;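 also: untransfected CHO-K1 host cells lacking M1 receptor as counterscreen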
CHRM1 agonist: human M1 muscarinic receptor agonists, primary screen, Fluo-8 calcium fluorescence, CHO-K1 cells, HTS. CHO-K1 hM1, agonist mode; 0% DMSO, 100% acetylcholine EC100. activation, % at 3 µM. hit rate 0.33% among 360,000. Muscarinic acetylcholine receptor M1 (Homo sapiens), P11229;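 active = activation above the run's mean compound activation plus 3 SD, cut at about 16% in these data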;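 also: peak over basal fluorescence ratio within a 140 s kinetic read after compound addition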
Target sequence (P11229 whole entry, looked up): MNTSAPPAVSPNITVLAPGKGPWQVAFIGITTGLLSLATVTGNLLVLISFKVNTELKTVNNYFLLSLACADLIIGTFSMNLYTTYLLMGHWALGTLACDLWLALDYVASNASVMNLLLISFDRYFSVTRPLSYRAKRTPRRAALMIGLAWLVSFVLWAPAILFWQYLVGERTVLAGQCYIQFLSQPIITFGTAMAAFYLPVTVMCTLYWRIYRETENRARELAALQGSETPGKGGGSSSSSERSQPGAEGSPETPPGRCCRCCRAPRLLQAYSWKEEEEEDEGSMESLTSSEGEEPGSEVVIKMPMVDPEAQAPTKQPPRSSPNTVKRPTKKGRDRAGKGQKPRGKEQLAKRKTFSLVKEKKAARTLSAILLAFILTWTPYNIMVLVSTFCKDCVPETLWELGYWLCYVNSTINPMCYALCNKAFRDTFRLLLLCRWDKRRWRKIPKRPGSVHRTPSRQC
CHRM1 PAM: human M1 muscarinic receptor positive allosteric modulators, primary screen, CHO-K1 cells, Fluo-8 calcium fluorescence, 1536-well. Muscarinic acetylcholine receptor M1 (Homo sapiens), P11229. CHO-K1 hM1, ACh EC20; 0% = ACh EC20, 100% = maximal ACh. activation, % at 3 µM. hit rate 0.088% among 360,000. AID 588819, 2011; in the data active = activation above about 19%, passing the limit was not always enough
M1 antag: human M1 muscarinic receptor antagonists, primary screen, CHO-K1 cells, Fluo-8 calcium fluorescence, 1536-well; Muscarinic acetylcholine receptor M1 (Homo sapiens), P11229; CHO-K1 hM1, ACh EC80 antagonist; inhibition, % at 3 µM; hit rate 1.3% among 360,000; AID 588852, 2011;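 active = percent inhibition above its own plate's cutoff, namely the mean of that plate's compound wells plus 3 SD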;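 also: peak over basal fluorescence ratio during 140 s after agonist addition; 0% = ACh EC80 plus DMSO and 100% = DMSO alone without agonist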
Numbers without * were called inactive; nt = no result given; ! = a repeat was not active.

SMILES	CHO-K1 Ca antag	CHO-K1 Ca PAM	M1 ag parental	CHRM1 agonist	CHRM1 PAM	M1 antag
Cc1cc(C)n(CC(=O)N2c3ccccc3Sc3ccccc32)n1	11	-5	1	-6	-22	38*
CCOC(=O)[C@@H]1[C@H]2COc3ccccc3[C@@H]2N2C(=O)N(c3ccc(C(F)(F)F)cc3)C(=O)[C@@]12C	-9	2	0	-4	0	-1
C=CCNC(=O)CC(=O)N/N=C/c1cccs1	-16	1	0	-3	2	3
O=C(NC(=S)Nc1ccc(S(=O)(=O)N2CCCCC2)cc1)c1ccccc1	5	-3	0	1	19*	-56
CC(OC(=O)CCCOc1ccccc1)C(=O)NC(N)=O (stereo unspecified)	28*	-5	0	-2	-6	5
CCCCCCCCn1c2c(c(=N)c3ccccc31)CCC2	31*	-7	8	-6	-27	47*
COc1ccc(NC(=O)CN(C)CC(=O)Nc2sc3c(c2C#N)CCC3)cc1	21	-13	0	1	-5	34*
CN1C(=O)c2cccc3c(Br)ccc(c23)C1=O	-12	16	1	-4	6	-17
Cc1c(Cl)cccc1NC(=O)C1CC2CCC1C2 (stereo unspecified)	7	-15	0	-5	-7	22
O=C(NN1C(=O)C2C(c3ccccc3)C=CC(c3ccccc3)C2C1=O)c1cccc(Br)c1 (stereo unspecified)	1	18	8	-11	-25	81*
CCOC(=O)c1sc(NC(=O)Nc2ccc(Cl)cc2)cc1C	46*	-5	13	8	-23	52*
CN(C)c1ccc(CN(C(=O)COc2ccccc2)C2CCS(=O)(=O)C2)cc1 (stereo unspecified)	27*	8	0	-2	10	-3
CC1CCc2nc3sc4c(c3c(N)c2C1)CCCC4 (stereo unspecified)	0	12	0	-12	-13	2
C=CCn1c(SCCOC)nc2c1c(=O)[nH]c(=O)n2C	-9	22	1	-4	6	-10
CCCCN1C[C@H](C)[C@@H](CC(=O)NC)C1=O	-2	16	0	-1	10	-12
CCCOC(=O)c1ccc(OCC(O)Cn2c(C)nc3ccccc32)cc1 (stereo unspecified)	21	0	12	3	-19	40*
COc1ccccc1CNC(=O)CN(c1ccc(C)cc1)S(=O)(=O)c1c(C)n[nH]c1C	10	-4	2	-5	-7	-15
CC1CNCCN1S(=O)(=O)c1cccc2cnccc12 (stereo unspecified)	-7	16	3	42*!	-19	-3
CCCOc1ccccc1OCC(=O)Nc1cccc(S(=O)(=O)NC2=NCCC2)c1	-2	6	1	-1	5	0
Cc1ccc(C(=O)NCCc2nnc3ccc(SCC(=O)Nc4ccccc4F)nn23)cc1	-2	-3	1	-1	15	-16
O=C(Nc1ccc(Cl)c(Cl)c1)O/N=C/c1ccncc1	28*	1	12	2	-7	17
Cc1nc2cc(NC(=O)Nc3cccc4ccccc34)ccc2n1C	-14	24	1	-7	6	-5
CNC(=O)CSc1nnc(-c2ccco2)n1-c1ccccc1OC	-9	11	0	4	25*	-25
CC(=O)Nc1ccc(NC(=O)CSc2nnc(-c3cccs3)n2N)cc1	-14	1	1	-2	0	-1
COc1cccc(-c2c(C(=O)N/N=C/c3cccs3)nnn2-c2nonc2N)c1	-19	19	32*	44*	8	-9
SMILES	CHO-K1 Ca antag	CHO-K1 Ca PAM	M1 ag parental	CHRM1 agonist	CHRM1 PAM	M1 antag
N#CC1=C(N)OC2=C(C(=O)CCC2)C1c1ccc2c(c1)OCO2 (stereo unspecified)	2	13	0	-9	-3	4
O=C(Nc1ccc([N+](=O)[O-])cc1)c1ccccc1F	-22	19	1	-7	3	-2
Cc1ccc(S(=O)(=O)N(C)C[C@H]2Oc3ncc(-c4ccccc4)cc3C(=O)N([C@@H](C)CO)C[C@@H]2C)cc1	-7	12	0	-10	-1	-16
O=C(NCc1ccco1)c1ccc(CS(=O)Cc2ccc(Cl)cc2)o1 (stereo unspecified)	-17	10	2	-2	5	-10
CCOC(=O)C1CCCN(Cc2nc(Cc3cccc(F)c3)no2)C1 (stereo unspecified)	-10	17	2	33*	-8	-3
CCn1nc(C(=O)Nc2ccccc2N2CCCC2)c2ccccc2c1=O	7	-5	17*	-5	-2	9
Cc1ccc(C2N(c3ccccc3)C(=S)N3CCCN23)cc1 (stereo unspecified)	-4	3	0	-7	-25	85*
C/C(=N\N1C(=O)CSC1=S)c1ccc(Br)cc1	4	7	19*	-6	1	1
CC(=O)Nc1ccc(C(=O)N2CCc3cc4c(cc3C2C)OCCCO4)cc1 (stereo unspecified)	0	13	0	-13	-33	57*
O=C1c2ccccc2C(=O)N1CC#CCN1CCN(C(c2ccccc2)c2ccccc2)CC1	-13	13	-1	-6	-9	-2
O=c1c2cc([N+](=O)[O-])ccc2nc2n1CCCC2	-6	7	1	-5	3	5
O=C(CNS(=O)(=O)c1ccc(Br)s1)NCc1ccc(F)cc1	-16	7	3	-9	-6	1
CCn1c(=O)c(C(=O)NNC(=O)c2ccccc2Br)c(O)c2ccccc21	-9	3	17*	10	11	-17
COc1ccc(NC(=O)CN(C)C(=O)c2ccc(S(=O)(=O)Nc3ccccc3C)cc2)cc1	-4	11	0	-4	2	-2
CC(C)(C)C(=O)OCc1ccc(C2=CC(=O)CC(C)(C)C2=O)cc1	-6	0	2	1	-5	2
Cc1nn(-c2ccccc2)c(Cl)c1/C=C/C(=O)c1ccccc1	28*	-6	0	-1	2	-26
CCN1C(=O)/C(=C/C=C2/SCCN2C)SC1=S	12	2	3	8	6	-4
CCCc1cc(=O)[nH]c(SCC(=O)Nc2ncc(S(=O)(=O)c3ccc([N+](=O)[O-])cc3)s2)n1	-2	-11	0	-3	-2	-4
Cc1nc(-c2ccc(O)c(O)c2)cs1	26*	-9	0	-3	5	1
Cc1nc2ccccn2c1-c1csc(NCc2ccco2)n1	-2	-8	5	-1	4	-3
